# In PubChem BioAssay (Tox21):
# Inconclusive results are not listed. Calls of active or inactive are those of the source. Calls follow the shape of the full dose curve.
# System: not listed separately
# Experiment: qHTS assay to identify small molecule agonists of the AP-1 signaling pathway - cell viability counter screen (AID 1159525); also: nearly all actives have a fitted effect of over 55% in size
# Details: ME-180 AP-1-bla cells viability, ATP luminescence, 5 h; series mostly up to 76.8 µM; viability change, negative = cytotoxic: at the top concentration
# In short: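 Luminescent ATP readout (Cell Titer Glo, 30 min RT), normalised to DMSO and tetra n-octyl ammonium bromide controls. Cells were ME-180 AP-1-bla in 0.5% dialyzed FBS Opti-MEM, with a 5 h, 37 °C compound exposure.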
row,SMILES,"viability change, negative = cytotoxic"
1,CC(C)C(=O)OCCc1ccccc1,-0.0214% (inactive)
2,COc1cc(C(=S)N2CCOCC2)cc(OC)c1OC,2.77% [at 35.3 µM] (inactive)
3,Cc1ccccc1C(=O)Nc1ccc(C(=O)N2CCCC(N(C)C)c3ccccc32)cc1 (centres undefined),-8.59% [at 35.3 µM] (inactive)
4,CCCCCCCCC1CCC(=O)O1 (centres undefined),-8.02% (inactive)
5,CCCCCCCCCCCCCC,-0.348% (inactive)
6,CC(=O)OC(C)OC(=O)C(C)c1ccc(-c2ccccc2)c(F)c1 (centres undefined),3.24% [at 35.3 µM] (inactive)

# System: not listed separately
# Experiment: qHTS assay to identify small molecule agonists of the AP-1 signaling pathway (AID 1159526); also: % is scaled to controls: 0 for no effect and ±100 for the full control effect
# Details: ME-180 (cervical carcinoma) AP-1-bla reporter, beta-lactamase FRET ratio, 5 h; series mostly up to 76.8 µM; activation: at the top concentration
row,SMILES,activation
1,CC(CO)c1ccccc1 (centres undefined),0.979% (inactive)
2,CCOc1cc([N+](=O)[O-])c(OCC)cc1N1CCOCC1,-9.16% (inactive)
3,CC(=O)c1sc(C)nc1C,-1.41% (inactive)
4,O=S(O)(O)=S,11.4% [at 6.97 µM] (inactive)
5,CCO[Si](CCCS)(OCC)OCC,4.27% (inactive)
6,N[C@@H](COP(=O)(O)O)C(=O)O,-0.856% [at 15.8 µM] (inactive)
7,Brc1ccc(-c2ccccc2)cc1,25.7% (inactive)
8,CCCCC(CC)COCCO (centres undefined),1.78% (inactive)
9,CN1C(C)(C)CCCC1(C)C,-4.27% [at 35.3 µM] (inactive)
10,Nc1nnc(-c2cccc(Cl)c2Cl)c(N)n1,2.66% [at 35.3 µM] (inactive)
11,COc1nccnc1NS(=O)(=O)c1ccc(N)cc1,-3.19% [at 35.3 µM] (inactive)
12,Nc1ncnc(Nc2ccccc2)n1,1.19% [at 35.3 µM] (inactive)
13,CC1=CCC(C(C)C)=CC1,-1.31% (inactive)
14,CN1CCN(CC(=O)N2c3ccccc3C(=O)Nc3cccnc32)CC1,-1.4% [at 6.97 µM] (inactive)
15,CCCOC(=O)C(C)O (centres undefined),-4.54% (inactive)
16,CCOCCOCCOCC,0.493% (inactive)
17,CC(=C(CCOC(=O)C(C)C)SSC(CCOC(=O)C(C)C)=C(C)N(C=O)Cc1cnc(C)nc1N)N(C=O)Cc1cnc(C)nc1N,-3.4% [at 35.3 µM] (inactive)
18,COc1ccc(-c2cc(=O)c3c(O)cc(O[C@@H]4O[C@H](CO[C@@H]5O[C@@H](C)[C@H](O)[C@@H](O)[C@H]5O)[C@@H](O)[C@H](O)[C@H]4O)cc3o2)cc1O,-1.01% [at 35.3 µM] (inactive)
19,Cc1c(I)c(=O)n(-c2ccccc2)n1C,2.46% [at 35.3 µM] (inactive)

row,SMILES,activation
1,CCCCCCCCSCC,-3.79% (inactive)
2,CCC(C=O)CC,-8.95% (inactive)
3,COc1cc(NS(=O)(=O)c2ccc(N)cc2)nc(OC)n1,-8.4% [at 35.3 µM] (inactive)
4,CCN(CC)CC(=O)Nc1c(C)cccc1C,13.3% [at 35.3 µM] (inactive)
5,NC(CO)C(=O)NNCc1ccc(O)c(O)c1O (centres undefined),9.52% [at 35.3 µM] (inactive)
6,CCCCCCCCCCl,-0.25% (inactive)
7,CCOC(=O)c1ncn2c1CN(C)C(=O)c1cc(F)ccc1-2,-4.22% [at 35.3 µM] (inactive)
8,N[C@@H](CCC(=O)N[C@@H](CS)C(=O)NCC(=O)O)C(=O)O,1.13% [at 15.8 µM] (inactive)
9,Cc1cc(C(C)(C)C)c(O)c(C)c1CC1=NCCN1,0.0613% [at 35.3 µM] (inactive)
10,O=C(O)Cc1ccc(Cl)cc1Cl,0% (inactive)
11,O=C(OCc1ccccc1)C(=O)OCc1ccccc1,5.69% (inactive)
12,CC(C)C(=O)OCCc1ccccc1,-10.1% (inactive)
13,COc1cc(C(=S)N2CCOCC2)cc(OC)c1OC,-5.52% [at 35.3 µM] (inactive)
14,COc1ccc(S(=O)(=O)N2c3ccc(Cl)cc3[C@@](O)(c3ccccc3Cl)[C@H]2C(=O)N2CCC[C@@H]2C(N)=O)cc1OC,-5.61% [at 35.3 µM] (inactive)
15,Cc1ccccc1C(=O)Nc1ccc(C(=O)N2CCCC(N(C)C)c3ccccc32)cc1 (centres undefined),-12% [at 35.3 µM] (inactive)
16,CCCCCCCCC1CCC(=O)O1 (centres undefined),-1.76% (inactive)
17,NS(=O)(=O)c1ccc(NC(=O)CCC(=O)O)cc1,-3.69% [at 35.3 µM] (inactive)
18,CCCCCCCCCCCCCC,-1.93% (inactive)
19,CC(=O)OC(C)OC(=O)C(C)c1ccc(-c2ccccc2)c(F)c1 (centres undefined),-1.72% [at 35.3 µM] (inactive)

# Target: Retinoic acid receptor RXR-alpha (Homo sapiens) (UniProt P19793)
# Sequence (P19793 whole entry, looked up): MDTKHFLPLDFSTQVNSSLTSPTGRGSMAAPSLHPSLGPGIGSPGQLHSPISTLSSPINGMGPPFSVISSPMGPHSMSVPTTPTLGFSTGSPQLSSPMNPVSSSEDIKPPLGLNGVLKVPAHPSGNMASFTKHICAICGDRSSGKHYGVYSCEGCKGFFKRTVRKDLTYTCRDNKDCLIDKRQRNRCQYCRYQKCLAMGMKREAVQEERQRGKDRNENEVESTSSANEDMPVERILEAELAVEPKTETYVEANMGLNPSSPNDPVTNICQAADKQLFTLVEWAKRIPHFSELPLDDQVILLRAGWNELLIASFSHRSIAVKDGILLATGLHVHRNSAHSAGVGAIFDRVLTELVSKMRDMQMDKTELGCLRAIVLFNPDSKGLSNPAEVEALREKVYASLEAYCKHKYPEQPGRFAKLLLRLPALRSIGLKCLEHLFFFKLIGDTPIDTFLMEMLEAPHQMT
# Experiment: qHTS assay to identify small molecule agonists of the RXR signaling pathway (AID 1159527); also: % is scaled to controls: 0 for no effect and ±100 for the full control effect; nearly all actives have a fitted effect of over 35% in size
# Details: HEK293T RXRa-UAS-bla, beta-lactamase ratio, 16 h; series mostly up to 76.8 µM; activation: at the top concentration
# In short: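 Read-out: beta-lactamase FRET ratio (405 nm excitation, 460 and 530 nm emission) after 2 hr substrate loading at room temperature. Cells were RXR-alpha-UAS-bla HEK 293T treated with compounds for 16 hr in 2% charcoal-stripped FBS medium.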
row,SMILES,activation
1,CC(CO)c1ccccc1 (centres undefined),3.14% (inactive)
2,CCOc1cc([N+](=O)[O-])c(OCC)cc1N1CCOCC1,-20.1% (inactive)
3,CC(=O)c1sc(C)nc1C,-1.94% (inactive)
4,O=S(O)(O)=S,4.57% [at 6.98 µM] (inactive)
5,CCO[Si](CCCS)(OCC)OCC,5.3% (inactive)
6,N[C@@H](COP(=O)(O)O)C(=O)O,7.83% [at 15.8 µM] (inactive)
7,Brc1ccc(-c2ccccc2)cc1,1.91% (inactive)
8,CCCCC(CC)COCCO (centres undefined),1.12% (inactive)
9,CN1C(C)(C)CCCC1(C)C,4.87% [at 35.3 µM] (inactive)
10,COc1nccnc1NS(=O)(=O)c1ccc(N)cc1,1.9% [at 35.3 µM] (inactive)
11,Nc1ncnc(Nc2ccccc2)n1,1.96% [at 35.3 µM] (inactive)
12,CC1=CCC(C(C)C)=CC1,0.898% (inactive)
13,CN1CCN(CC(=O)N2c3ccccc3C(=O)Nc3cccnc32)CC1,4.73% [at 6.98 µM] (inactive)
14,CCOCCOCCOCC,9.82% (inactive)
15,COc1ccc(-c2cc(=O)c3c(O)cc(O[C@@H]4O[C@H](CO[C@@H]5O[C@@H](C)[C@H](O)[C@@H](O)[C@H]5O)[C@@H](O)[C@H](O)[C@H]4O)cc3o2)cc1O,4.65% [at 35.3 µM] (inactive)
16,Cc1c(I)c(=O)n(-c2ccccc2)n1C,5.69% [at 35.3 µM] (inactive)
17,CCCCCCCCSCC,3.56% (inactive)
18,CCC(C=O)CC,-11.7% (inactive)
19,COc1cc(NS(=O)(=O)c2ccc(N)cc2)nc(OC)n1,5.03% [at 35.3 µM] (inactive)
20,NC(CO)C(=O)NNCc1ccc(O)c(O)c1O (centres undefined),-25% [at 35.3 µM] (inactive)
21,CCCCCCCCCCl,4.77% (inactive)
22,N[C@@H](CCC(=O)N[C@@H](CS)C(=O)NCC(=O)O)C(=O)O,2.72% [at 15.8 µM] (inactive)
23,O=C(O)Cc1ccc(Cl)cc1Cl,-3.13% (inactive)
24,O=C(OCc1ccccc1)C(=O)OCc1ccccc1,9.55% (inactive)
25,COc1ccc(S(=O)(=O)N2c3ccc(Cl)cc3[C@@](O)(c3ccccc3Cl)[C@H]2C(=O)N2CCC[C@@H]2C(N)=O)cc1OC,-13.1% [at 35.3 µM] (inactive)
26,Cc1ccccc1C(=O)Nc1ccc(C(=O)N2CCCC(N(C)C)c3ccccc32)cc1 (centres undefined),-15.2% [at 35.3 µM] (inactive)
27,CCCCCCCCC1CCC(=O)O1 (centres undefined),-12.7% (inactive)
28,NS(=O)(=O)c1ccc(NC(=O)CCC(=O)O)cc1,2.94% [at 35.3 µM] (inactive)
29,CCCCCCCCCCCCCC,14.4% (inactive)
30,CC(=O)OC(C)OC(=O)C(C)c1ccc(-c2ccccc2)c(F)c1 (centres undefined),-4.12% [at 35.3 µM] (inactive)
